# Screening results from PubChem BioAssay.
# Most compounds without a hit are left out; they make up all but 1.1% or so of the library.
# S1P2 antag = S1P2 (human) receptor antagonism; cell-based S1P2 antagonist assay, inhibition at 5 uM; O95136; inhibition, % at 5 µM; 97,000 compounds, 0.21% hits; in the data active = inhibition above about 45%;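 note: CRE beta-lactamase reporter cells expressing human S1P2 stimulated with S1P; 0% = agonist at EC80 alone and 100% = agonist plus reference antagonist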
# GALR2 agonist = agonists of human galanin receptor 2 (GALR2); GALR2-expressing cells, agonist activation read-out; AID 803; activation, % (concentration not given with the values); O43603; 140,000 compounds, 0.48% hits; in the data active = activation above about 5%, passing the limit was not always enough;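 note: 0% = vehicle buffer wells and 100% = reference agonist at full effect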
# Target sequence (O43603 whole entry, looked up): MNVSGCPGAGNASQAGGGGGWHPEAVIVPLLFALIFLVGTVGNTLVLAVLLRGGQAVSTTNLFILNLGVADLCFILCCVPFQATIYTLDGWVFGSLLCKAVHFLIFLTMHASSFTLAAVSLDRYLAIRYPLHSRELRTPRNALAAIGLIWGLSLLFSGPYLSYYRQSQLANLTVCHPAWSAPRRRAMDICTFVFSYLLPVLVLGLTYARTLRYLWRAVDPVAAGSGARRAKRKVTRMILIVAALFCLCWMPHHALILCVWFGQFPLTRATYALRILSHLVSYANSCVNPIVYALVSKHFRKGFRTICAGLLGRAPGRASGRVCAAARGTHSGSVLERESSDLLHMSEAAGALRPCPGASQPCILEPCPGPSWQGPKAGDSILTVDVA
# GALR2 antag = GALR2 (human) receptor antagonism; 140,000 compounds, 0.39% hits; inhibition, % at 4 µM; GALR2-expressing cells, antagonist mode; O43603;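 note: cells stimulated with galanin 1-16 at roughly its EC80; 0% = agonist challenge control and 100% = basal control without agonist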
# S1P2 agonist = S1P2 (human) receptor agonism; O95136; S1P2-expressing cell line, agonist reporter read-out; activation, % at 4.5 µM; 97,000 compounds, 0.46% hits; in the data active = activation above about 16%;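 note: 0% = vehicle low control and 100% = maximal reference agonist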
# GALR2 blk conf = confirmation of human galanin receptor 2 (GALR2) antagonists; shares compounds with GALR2 antag; GALR2-expressing cells, antagonist mode, inhibition; inhibition, % at 4 µM; 480 compounds, 60% hits; AID 866;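 note: cells stimulated with galanin at about its EC80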
# BLA inh counter = beta-lactamase inhibition, GALR2 counterscreen | inhibition, % at 4.2 µM | shares compounds with GALR2 antag | 480 compounds, 36% hits | AID 867 | CHO NFAT-BLA reporter, beta-lactamase FRET, thapsigargin-stimulated;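 active = inhibition above the mean inhibition across tested compounds plus 3 SD, cut at about 27% in these data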;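 note: 0% = 500 nM thapsigargin stimulated wells and 100% = unstimulated BSA only wells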
# * hit, by the source's call; x = no result shown; ! = not confirmed by another sample. Cut-off read from the data, not from the text of the source, unless noted: active = inhibition above about 27%; inactive = the rest.
SMILES,S1P2 antag,GALR2 agonist,GALR2 antag,S1P2 agonist,GALR2 blk conf,BLA inh counter
CC1=C/C(=N\OS(=O)(=O)c2ccccc2)C(C)=CC1=O,98*,-3,63*,-4,74*,36*
O=C(Cc1cccs1)Nc1cccc(-c2nc3cc4ccccc4cc3[nH]2)c1,x,0,28*,x,30*,10
O=C1Nc2ccccc2/C1=C/C(=O)c1cccs1,4,-3,27*,-7,30*,11
O=C(NC(=S)N1CCCCC1)C12CC3CC(CC(C3)C1)C2,-5,-1,-4,-3,x,x
COC(=O)c1sccc1NC(=O)CN(C)NS(=O)(=O)c1ccc(Cl)cc1,11,-2,10,-4,x,x
CCOC(=O)C(=Cc1cc(=O)c(OC)co1)C(=O)OCC,x,-2,41*,x,67*,58*
CCOC(=O)N1CCN(c2ccc(C(=O)CC)cc2F)CC1,-2,0,-1,0,x,x
COc1ccc(NC(=O)CSc2nc(N)c(C#N)cc2C#N)cc1,-1,0,-4,-1,x,x
C=C1C(=O)[C@@]23[C@H](O)C[C@@H]4C(C)(C)CC[C@H](O)[C@]4(C)[C@@H]2C[C@H](O)[C@@H]1[C@H]3O,x,-2,-6,x,x,x
COc1ccc(-c2cc(C3CCN(c4cc(Cl)nc(N)n4)CC3)[nH]n2)cc1,6,-1,-4,-12,x,x
Fc1ccc(SCCc2ccncc2)cc1,18,-3,32*!,-5,6,0
CCCn1c(=NC(=O)c2ccco2)c(C(=O)OCC)cc2c(=O)n3ccccc3nc21,-51,2,-3,7,x,x
Cc1cc(C)cc(C(=O)NCC(=O)OCC(=O)c2cc(C)n(CC(F)(F)F)c2C)c1,x,-1,-10,x,x,x
CCc1c(C)nc2ncnn2c1NCCc1ccc(OC)cc1,27,-2,32*,-10,35*,10
S=C(Nc1ccccc1)c1nc2ccccc2s1,x,-1,3,x,x,x
O=C(COc1ccc(C(=O)c2ccccc2)cc1)NCC(=O)Nc1ccccc1Br,x,-2,11,x,x,x
N#CC(C#N)=C1C=CC=CN1/C(=C\c1ccccc1Cl)C(=O)c1ccccc1,x,-2,73*,x,89*,99*
CC1(C)CC(=O)/C(=C\c2cccc([N+](=O)[O-])c2)C(C)(C)N1,x,-1,27*,x,34*,13
O=S(=O)(Nc1cc(Sc2cccc3cccnc23)c(O)c2ccccc12)c1ccccc1,x,0,31*,x,24,10
Cc1onc(-c2ccccc2)c1C(=O)Nc1nc2c(s1)CCCC2,-9,-1,27*,-2,8,4
CCOc1ccc(S(=O)(=O)Nc2ccccc2C(=O)NCC2CCCO2)cc1 (stereo not drawn),17,-3,4,-6,x,x
O=C(NC(=S)Nc1ccc(S(=O)(=O)Nc2nccs2)cc1)c1cccc(F)c1,x,0,-9,x,x,x
O=C(O)/C(=C/c1ccco1)NC(=O)c1ccccc1,x,0,1,x,x,x
O=C(Nc1nc2nccc(-c3ccccc3)n2n1)C(Cl)(Cl)Cl,x,-1,3,x,x,x
O=C(/C=C/c1cc([N+](=O)[O-])ccc1OC(F)F)Nc1cccc2ccccc12,x,0,0,x,x,x
SMILES,S1P2 antag,GALR2 agonist,GALR2 antag,S1P2 agonist,GALR2 blk conf,BLA inh counter
CC(=O)c1c(C)[nH]c(C(=O)OCCCCN2C(=O)c3ccccc3C2=O)c1C,63*,0,32*,-2,39*,7
CC(=O)c1c(C)[nH]c(C(=O)OCC(=O)Nc2ccc(C)cc2[N+](=O)[O-])c1C,x,-1,40*,x,49*,11
O=C1N/C(=C\c2ccc(N3CCOCC3)c(F)c2)C(=O)N1Cc1ccccc1,-7,-1,-4,-4,x,x
CCN1CCc2c(sc(NC(=O)Nc3ccc(Cl)c(Cl)c3)c2C(N)=O)C1,x,-1,27*,x,25,21
CCN(CC)S(=O)(=O)c1ccc(N=Cc2c(C)c(C#N)c(=O)n(C)c2O)cc1,x,0,-9,x,x,x
COc1cccc(C(=O)c2sc(NC(C)C)nc2N)c1,x,-3,40*,x,10,-2
Clc1ccc(OCCN2CCN(c3ncnc4sccc34)CC2)cc1,x,0,40*,x,49*,14
CCN(CC)c1ccc(/C=C(/C#N)c2nc3ccc(C)cc3[nH]2)c(OC(C)C)c1,20,-4,34*,7,30*,37*
